Test results published in PubChem BioAssay AID588342 (National Center for Advancing Translational Sciences (NCATS), 2011).
Where “and” joins values, the source holds several entries; their conditions need not be identical. Equal values may be shown once. Among all 360,000 compounds or so, about 25,000 (6.9%) were called active. A call without a number means that no potency is given here. Inconclusive results (about 9%) are left out. Calls come from the whole dose curve; as a rule, active = well fitted inhibition curve with a large enough effect; inconclusive = small, poorly fitted or top-dose-only effect; inactive = flat fitted curve, though single readings scatter. The full list was thinned out, with actives kept by preference. Some structures have more than one record in an assay (separate samples or runs), and their calls can disagree.

Target: Luciferin 4-monooxygenase (Photinus pyralis) (UniProt P08659)
Assay: qHTS profiling assay for firefly luciferase inhibitor/activator using purifed enzyme and Km concentrations of substrates (counterscreen for miR-21 project); note: nearly all actives have a fitted effect of over 55% in size
Conditions: purified FLuc, luminescence inhibition; series mostly up to 57.5 µM
In short: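 Biochemical qHTS of compounds, final roughly 60 µM downward over six points, against 10 nM purified firefly luciferase using Km concentrations of substrates (10 uM D-luciferin, 10 uM ATP) in Tris acetate pH 7.5 buffer; luminescence output.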
Potency is the fitted concentration of half-maximal effect.

Luciferin 4-monooxygenase (Photinus pyralis), sequence (P08659 whole entry, looked up): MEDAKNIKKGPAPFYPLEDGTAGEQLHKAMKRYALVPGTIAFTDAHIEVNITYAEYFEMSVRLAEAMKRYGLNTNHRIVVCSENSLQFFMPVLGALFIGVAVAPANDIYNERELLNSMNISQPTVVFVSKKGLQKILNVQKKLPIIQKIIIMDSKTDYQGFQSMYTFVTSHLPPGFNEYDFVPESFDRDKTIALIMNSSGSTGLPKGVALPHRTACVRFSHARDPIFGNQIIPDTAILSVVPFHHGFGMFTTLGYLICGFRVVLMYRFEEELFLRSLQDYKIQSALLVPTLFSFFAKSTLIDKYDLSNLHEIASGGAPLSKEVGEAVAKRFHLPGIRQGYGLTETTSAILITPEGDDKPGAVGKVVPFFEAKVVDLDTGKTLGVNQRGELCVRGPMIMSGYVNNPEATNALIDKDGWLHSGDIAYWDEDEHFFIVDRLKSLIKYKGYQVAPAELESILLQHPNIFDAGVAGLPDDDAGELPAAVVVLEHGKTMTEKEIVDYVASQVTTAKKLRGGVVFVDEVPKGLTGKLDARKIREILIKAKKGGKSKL

| Compound | Potency | activity change, negative = inhibition |
| --- | --- | --- |
| COC(=O)c1ccc(NC(=O)c2ccccc2NS(=O)(=O)c2ccccc2)cc1 | 16.9 µM (active) | – |
| O=C(Nc1cn(-c2ccccc2)nc1-c1ccccc1)c1ccccc1 | 15.1 µM (active) | – |
| Cc1ccc(SCCSc2ncccn2)cc1 | 1.69 µM (active) | – |
| Cc1ccc(NC(=O)CC2S/C(=N/N=C3\CCCc4ccccc43)NC2=O)cc1 (configuration not stated) | inactive | – |
| CC(=O)Nc1ccc(NC(=O)COc2ncnc3ccccc23)cc1 | inactive | – |
| CCOc1cc(NC(=S)NCCCOC)c(OCC)cc1NC(=O)c1ccco1 | inactive | – |
| Cc1ccc(C)c(N2CCN(CCCNC(=O)Nc3ccc(Cl)cc3)CC2)c1 | inactive | – |
| COc1ccc(-c2cc(-c3nc(-c4cc(OC)c(OC)c(OC)c4)no3)[nH]n2)c(OC)c1 | inactive | – |
| COc1ccc(N(CC(=O)NCCc2ccc(Cl)cc2)S(=O)(=O)c2c(C)nn(C)c2C)cc1 | inactive | – |
| Cc1cccc(NC(=O)CSc2nc(-c3ccco3)cc(C(F)(F)F)n2)c1C | inactive | – |
| Cc1ccc(NC(=S)NCCc2ccc(Cl)cc2)c(C)c1 | inactive | – |
| CCCCC(=O)Nc1ccc(C(=O)Nc2cc(C(F)(F)F)ccc2Cl)cc1 | inactive | – |
| CCc1ccccc1NC(=O)Cc1cn(C)c2ccccc12 | inactive | – |
| CN(Cc1ccco1)S(=O)(=O)c1nnc(NC(=O)c2ccccc2)s1 | inactive and 23.9 µM (active) | – |
| Cc1cc(C)c(NC(=O)Cn2c(SCC(=O)NCc3ccccc3)nc3ccccc32)c(C)c1 | inactive | – |
| O=C(COc1ccccc1Cl)Nc1ccccc1C(=O)NC1CC1 | inactive | – |
| COc1ccc(S(=O)(=O)N2CCOC23CCN(S(=O)(=O)c2ccc([N+](=O)[O-])cc2)CC3)cc1 | inactive | – |
| CC(=O)c1ccc(NC(=O)CSc2c(C(C)C)cnc3c2c(=O)n(C)c(=O)n3C)cc1 | inactive | – |
| Cc1ccc(C(=O)Cn2cc([N+](=O)[O-])nc2C)cc1 | inactive | – |
| O=C(Nc1cc(C(F)(F)F)ccc1Cl)c1cc2nc3c(c(C(F)(F)F)n2n1)CCCC3 | 2.69 µM (active) | – |
| Cc1cc(C)n(CCC(=O)N2CCN(S(=O)(=O)c3ccc(C)c(C)c3)CC2)n1 | inactive | – |
| COC1=C/C(=C/c2c(N)n3nc(CC(=O)N4CCOCC4)sc3nc2=O)C=CC1=O | inactive | – |
| COc1ccc(C(=O)OCC(=O)NC(=O)CCSc2ccccc2)cc1 | inactive | – |
| COc1cc(C(=O)Nc2ccc(OCc3cc(=O)n4cc(C)sc4n3)cc2)cc(OC)c1OC | inactive | – |
| O=C(NCCCN1CCN(c2cccc(Cl)c2)CC1)c1nnc(Cc2ccc(F)cc2Cl)o1 | inactive | – |
| Cc1ccccc1Nc1nn2c(=O)c3ccc(C(=O)NCCc4ccc(Cl)cc4)cc3nc2s1 | inactive | – |

| Compound | Potency | activity change, negative = inhibition |
| --- | --- | --- |
| C=CCNC(=O)/C=C/c1ccc(C(C)C)cc1 | 19 µM (active) | – |
| Cc1cccc(Nc2cc(C)nc(-n3nc(C)cc3C)n2)c1 | inactive | – |
| Cc1cc(C(=O)N2CCN(c3ccccn3)CC2)c(C)o1 | – | 3.1% [at 2.3 µM] (inactive) |
| COc1ccc(-c2nc3ccc(C(=O)NCc4ccc(C)cc4)cc3nc2-c2ccc(OC)cc2)cc1 | inactive | – |
| Cn1c(=O)n(C)c2cc(S(=O)(=O)Nc3ccc(F)cc3)ccc21 | inactive | – |
| CCN(CCCNC(=O)Cn1ncc2c3ccccc3n(C)c2c1=O)Cc1ccccc1 | inactive | – |
| O=C(NCc1ccc2c(c1)CCN2C(=O)c1ccccc1)c1ccccc1 | inactive | – |
| CCOc1ccc(NC(=O)c2cc3c(=O)n(Cc4cccs4)ccc3nc2C)cc1 | inactive | – |
| CCNC(=O)CC1C(=O)N(c2ccc(F)cc2)C(=O)N1CCc1sccc1C (configuration not stated) | inactive | – |
| COc1cc(OC)c(C(=O)NC2CCCCCC2)cc1OC | inactive | – |
| CCCN1C(=O)C(Cc2nc3ccccc3c(=O)n2-c2ccccc2)c2cc(C)ccc21 (configuration not stated) | inactive | – |
| COc1ccc(OC)c(CNC(=O)Cn2nc(C)c3c(C)n(-c4ccc(C)cc4)nc3c2=O)c1 | inactive | – |
| Cc1nc(-c2ccc(Cl)cc2)sc1C1(C)CC(c2ccccc2F)=NO1 (configuration not stated) | 19 µM (active) | – |
| Cc1cccc(NC(=O)c2ccc([N+](=O)[O-])o2)c1 | inactive | – |
| CC(=O)Nc1ccc(S(=O)(=O)Nc2nccc(/C=C/c3ccccc3F)n2)cc1 | inactive | – |
| Cc1ccc2cc(C#N)c(SCC(=O)NCC3CCCO3)nc2c1C (configuration not stated) | inactive | – |
| COc1ccccc1NC(=O)c1sc2nc(C)c(C(=O)Nc3ccc(Cl)cc3)c(-c3ccc(Br)cc3)c2c1N | inactive | – |
| Cc1ccc(S(=O)(=O)N(Cc2nc(-c3ccc(Cl)cc3)no2)C2CCCCC2)cc1 | inactive | – |
| Cc1oc(C)c2c(=O)cc(-c3ccc4c(c3)OCO4)cc(OC(=O)c3ccc(Cl)cc3)c12 | inactive | – |
| CCCCc1nn2c(=O)cc(COC(=O)c3ccccc3NC(=O)C(C)(C)C)nc2s1 | inactive | – |
| CCc1nn(CC(=O)Nc2cc(C)cc(C)c2)c(=O)c2cc3sccc3n12 | inactive | – |
| O=S(=O)(NC1CC1)c1ccc(F)c(F)c1 | inactive | – |
| COc1ccc(/C=N/Nc2nc3ccccc3c(=O)[nH]2)cc1 | 6.01 µM (active) | – |
| COc1ccccc1Nc1nc(N)nc(N)c1S(=O)(=O)c1ccccc1 | inactive | – |
| CN(C)C(=O)N1CCNCC1 | inactive | – |
| COc1ccc(C2(C)NC(=O)N(CC(=O)c3ccc4c(c3)OCO4)C2=O)cc1 (configuration not stated) | inactive | – |
